Compounds without any hit were thinned out: in the full panel of roughly 83,000, 20% have a hit.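 Testing used 96-well plates and a 48-hour single-concentration exposure. Example: -40 means 40% of the starting cells died.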 Unmarked numbers belong to inactive results. The source made the active and inactive calls. How the source made its calls: active means growth percent below 10; inactive means the rest.

Holding throughout (test): NCI-60 one-dose screen, 48 h (100 = growth as untreated, 0 = no growth, -100 = all killed)
Common to all, as to details: 10 µM

The test system of experiment [1] is NCI-H23 lung.
The test system of experiment [2] is NCI-H226 lung.
For experiment [3], the system named is NCI-H322M lung.
Experiment [4] deals with HOP-62 NSCLC.
Experiment [5] has as its system NCI-H460 lung.
In experiment [6] the test system is NCI-H522 lung.
In experiment [7] the test system is A549/ATCC NSCLC.
The test system of experiment [8] is 786-0 renal.
Experiment [9] concerns COLO 205 colon.
In experiment [10] the test system is DU-145 prostate.
The subject of experiment [11] is K-562 leukemia.
Experiment [12] concerns MDA-MB-231 breast.
Experiment [13] deals with RXF 393 renal.
Experiment [14] relates to SF-268 CNS.
The subject of experiment [15] is SF-295 CNS.
The subject of experiment [16] is SF-539 CNS.
Experiment [17] has as its system UACC-257 melanoma.
The subject of experiment [18] is M14 melanoma.
The subject of experiment [19] is HCT-15 colon.
For experiment [20], the system named is MALME-3M melanoma.

As for `NC1=NC(=O)C(c2ccccc2)(c2ccccc2)S1`, the growth in experiment [1] was 106%; in [2] it was 103%; in experiment [3], 111%; in [4], 98.1%; in experiment [5], 113%; in [6], 102%. The growth in [7] was 104%; in experiment [8] it was 102%; in [9], 117%; in [10], 114%; in experiment [11], 90.8%; in [12], 104%. Further, the growth in experiment [13] is 109%; in [14], 113%; in [15] it was 112%; in experiment [16], 111%; in experiment [17], 110%; in experiment [18], 107%. The growth in experiment [19] is 101%.

On to `COc1cc(C)ccc1C(=O)c1ccc(C)cc1OC`, for which the growth is 48.6% in [1]; 62.9% in [2]; 44.5% in experiment [3]; 27.7% in [4]; 5.93% (active) in experiment [5]; -6.71% (active) in experiment [6]. Also, the growth is 26.9% in [7]; 48.7% in [8]; -24.9% (active) in [9]; 0.538% (active) in experiment [10]; 10% in experiment [11]; 41.2% in experiment [12]. Moreover, the growth in experiment [13] is -10.5% (active); in [14], 43.5%; in experiment [15] it was -39.1% (active); in experiment [16], 3.62% (active); in [17], 60.3%; in experiment [18] it was 12.4%. Further, in experiment [19], the growth was 36.3%.

`COC(=O)c1c(-c2ccccc2)csc1NC(=O)c1c(-c2ccccc2)noc1C`: the growth in [1] is 61.4%; in [2] it was 49.6%; in experiment [3], 56.6%; in experiment [4] it was 52.1%; in [5] it was -15.3% (active); in experiment [6] it was 36.1%. In addition, the growth in experiment [7] was -18.6% (active); in [8], 24.1%; in [9], 60.6%; in experiment [10], 39.7%; in experiment [11], 18.5%; in experiment [12], 59.2%. The growth was 38.8% in [13]; 36.5% in experiment [14]; 43.8% in experiment [15]; 33.2% in experiment [16]; 45.5% in [17]; 52.3% in [18]. For the same compound, the growth in experiment [19] is 14.5%.

Regarding `CCN(CC)CCOc1nc2cc(OC)c(OC)cc2c2c1-c1ccc(OC)cc1C2=O`, the growth was 77.3% in experiment [1]; 74.3% in experiment [2]; 83.9% in experiment [3]; 60.9% in experiment [4]; 25.6% in experiment [5]; 73.9% in experiment [6]. Besides, the growth in experiment [7] is 66.1%; in experiment [8] it was 87.8%; in experiment [9], 72.7%; in experiment [10], 64.1%; in experiment [11], 69.6%; in [12], 92.4%. Besides, the growth in experiment [13] is 86.2%; in experiment [14], 44.3%; in experiment [15], 29.6%; in experiment [16] it was 81.9%; in experiment [17], 101%; in experiment [18], 85.9%. Further, the growth in experiment [19] was 81.4%.

With `COc1ccc2c(c1)C(=O)c1c-2c(OCCN(C)C)nc2cc(OC)c(OC)cc12`, the growth in experiment [1] was 53.1%; in experiment [2] it was 58%; in [3], 57.2%; in [4], 36.1%; in experiment [5] it was 36.6%; in [6] it was 42.1%. Besides, the growth in [7] was 47.8%; in [8] it was 79.1%; in [9], 66.5%; in [10] it was 52%; in [11], 62%; in experiment [12], 72.3%. Moreover, the growth was 70.4% in experiment [13]; 41% in experiment [14]; 21.5% in experiment [15]; 71.9% in [16]; 103% in [17]; 88.8% in experiment [18]. Also, the growth in experiment [19] was 76.8%.

Regarding `CN1c2ccccc2[C@]2(Cc3ccccc3)Cc3ccccc3N[C@H]12`, the growth in [1] was 91.4%; in [2], 98.2%; in experiment [3] it was 111%; in experiment [4], 120%; in experiment [5] it was 111%; in [6], 71.7%. Besides, the growth in experiment [7] is 109%; in experiment [8] it was 106%; in [9], 118%; in experiment [10], 115%; in [11], 92.1%; in experiment [12], 97.5%. The growth was 112% in experiment [13]; 112% in experiment [14]; 104% in [15]; 105% in experiment [16]; 111% in experiment [17]; 104% in [18]. The growth in experiment [19] is 96.3%.

Take `CCOC(=O)CNC(=O)CCCCSc1ncnc2nc[nH]c12`: the growth is 113% in [1]; 94.5% in experiment [2]; 173% in experiment [3]; 96.2% in experiment [4]; 97% in experiment [5]; 102% in experiment [6]. The growth in experiment [7] was 109%; in experiment [8] it was 97.9%; in experiment [9], 111%; in [10], 113%; in [11] it was 85.7%; in [12], 108%. In addition, the growth in experiment [14] is 113%; in experiment [15] it was 127%; in [16] it was 91.2%; in [17] it was 81.2%; in experiment [18], 100%; in [19], 101%.

On to `CN(C)CCS(=O)(=O)CCN(C)C`, for which the growth in [1] is 107%; in [2] it was 105%; in experiment [3], 113%; in experiment [4], 108%; in experiment [5], 97%; in [6] it was 117%. Also, the growth is 106% in [7]; 98.7% in experiment [8]; 105% in experiment [9]; 103% in experiment [10]; 117% in experiment [20]; 88.5% in experiment [12]. Further, the growth in experiment [13] was 99.2%; in experiment [14] it was 107%; in experiment [15], 110%; in [16], 100%; in experiment [17], 110%; in experiment [18], 96.7%. For the same compound, in experiment [19], the growth was 103%.

Consider `Cn1c(C(N)=O)cc2c1-c1nc(Nc3ccccc3)ncc1CCC2`, for which the growth in [1] is 52%; in experiment [2], 38.1%; in experiment [3] it was 46.6%; in [4], 38.8%; in experiment [5] it was 37.6%; in experiment [6], 33.5%. Besides, the growth in [7] is 31.1%; in experiment [8], 49.9%; in [9], 59.8%; in [10], 55.5%; in experiment [11] it was 49.8%; in experiment [12] it was 38.1%. The growth in experiment [13] was 3.67% (active); in experiment [14] it was 47.8%; in experiment [15], 60.6%; in [16] it was 35.5%; in [17] it was 74.3%; in experiment [18], 45.5%. Besides, the growth in [19] is 34.6%.

The values are drawn from PubChem BioAssay (NCI).
